This note sets out measurements from PubChem BioAssay (NCI).

Some test systems named below: DU-145 prostate; K-562 leukemia; MALME-3M melanoma; MDA-MB-231 breast; RXF 393 renal; SF-268 CNS; SF-295 CNS; SF-539 CNS; UACC-257 melanoma; M14 melanoma; HCT-15 colon; HT29 colon; SNB-75 CNS; SNB-19 CNS; U251 CNS; PC-3 prostate; SK-MEL-5 melanoma; UACC-62 melanoma; LOX IMVI melanoma; SK-MEL-28 melanoma.
Test in all cases: NCI-60 one-dose screen, 48 h (100 = growth as untreated, 0 = no growth, -100 = all killed)
Common to all, as to details: 10 µM unless noted

Compounds without any hit were thinned out: in the full panel of roughly 83,000, 20% have a hit.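 The endpoint reported here, percent growth, reads 100 for growth as untreated, 0 for no net growth and -100 for all cells dead.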 Values without a mark were called inactive. Active and inactive are the calls of the source. How the source made its calls: active means growth percent below 10; inactive means the rest.

For the molecule `Nc1nnc(CSc2nnc3n(Cc4ccccc4)c(=O)c4c5c(sc4n23)CCCC5)s1`, the growth was 110% with DU-145 prostate; 64.1% with K-562 leukemia; 116% in the test with MALME-3M melanoma; 76.5% with MDA-MB-231 breast; 93.2% in the test on RXF 393 renal; 41.2% in the test on SF-268 CNS. The growth in the test on SF-295 CNS was 276%; in the test with SF-539 CNS it was 105%; with UACC-257 melanoma it was 98.5%; in the test with M14 melanoma, 104%; in the test with HCT-15 colon it was 90.4%; with HT29 colon it was 102%. Moreover, the growth in the test with SNB-75 CNS was 98.7%; in the test with SNB-19 CNS, 100%; in the test with U251 CNS, 93.2%; in the test with PC-3 prostate it was 90.6%; in the test on SK-MEL-5 melanoma, 105%; with UACC-62 melanoma it was 82.1%. Moreover, the growth was 86% with LOX IMVI melanoma and 122% with SK-MEL-28 melanoma.

For `N=C(N)c1ccc(-c2ccc(-c3ccc(-c4cccs4)s3)s2)cc1F`, the growth with DU-145 prostate is 107%; in the test with K-562 leukemia, 15.9%; in the test with MALME-3M melanoma, 102%; in the test with MDA-MB-231 breast, 91.2%; with RXF 393 renal, 90.3%; in the test with SF-268 CNS, 98.8%. Further, the growth in the test with SF-295 CNS was 97.5%; in the test on SF-539 CNS, 94.7%; in the test with UACC-257 melanoma, 102%; in the test with M14 melanoma, 99.4%; with HCT-15 colon it was 84.5%; in the test with HT29 colon, 72.6%. Besides, the growth with SNB-75 CNS is 84.8%; in the test with SNB-19 CNS, 91.6%; in the test on U251 CNS, 101%; with PC-3 prostate, 92.6%; in the test on SK-MEL-5 melanoma, 96.7%; with UACC-62 melanoma it was 97.2%. The growth in the test with LOX IMVI melanoma is 95.9%; with SK-MEL-28 melanoma it was 101%.

Consider `Cc1cc(C)c(-c2cc(O)c(-c3c(C)cc(C)cc3C)cc2O)c(C)c1`, for which the growth is 20.3% with DU-145 prostate; 8.34% (active) in the test with K-562 leukemia; 54.9% in the test with MALME-3M melanoma; 51.5% in the test with MDA-MB-231 breast; 18% in the test with RXF 393 renal; 55.3% with SF-268 CNS. For the same molecule, the growth in the test on SF-295 CNS was 30.2%; in the test with SF-539 CNS, -25.8% (active); in the test with UACC-257 melanoma, 73.8%; with M14 melanoma, 20.7%; in the test on HCT-15 colon, 23.6%; in the test with HT29 colon, 8.84% (active). The growth is -10.3% (active) with SNB-75 CNS; 45.9% with SNB-19 CNS; 25.2% in the test on U251 CNS; 43.2% with PC-3 prostate; 25.5% with SK-MEL-5 melanoma; 34.2% with UACC-62 melanoma. The growth in the test on LOX IMVI melanoma was 41.8%; with SK-MEL-28 melanoma it was 42.8%.

Take `CNC(=O)c1cc(Oc2ccc3nc(NC(=O)c4ccc5ncccc5c4)sc3c2)ccn1`: the growth in the test with DU-145 prostate is 105%; in the test with K-562 leukemia, 93.7%; in the test with MALME-3M melanoma, 80.5%; with MDA-MB-231 breast, 98.6%; in the test with RXF 393 renal, 109%; in the test on SF-268 CNS, 97.4%. Besides, the growth with SF-295 CNS was 86.9%; in the test on SF-539 CNS, 107%; in the test on UACC-257 melanoma, 93.1%; with M14 melanoma, 102%; in the test on HCT-15 colon, 91.1%; in the test on HT29 colon it was 69.9%. In addition, the growth is 86.5% in the test with SNB-75 CNS; 95.1% with SNB-19 CNS; 93.6% in the test with U251 CNS; 93.2% with PC-3 prostate; 86.4% with SK-MEL-5 melanoma; 94.9% in the test with UACC-62 melanoma. The growth was 99.6% with LOX IMVI melanoma and 101% in the test on SK-MEL-28 melanoma.

With `O=C(O)c1ccccc1C(F)(F)F`, the growth with DU-145 prostate is 102%; in the test with K-562 leukemia, 102%; with MALME-3M melanoma, 103%; in the test on MDA-MB-231 breast, 95.3%; with RXF 393 renal, 102%; in the test with SF-268 CNS, 96.3%. The growth with SF-295 CNS is 95.6%; with SF-539 CNS it was 93.7%; in the test with UACC-257 melanoma, -1.89% (active); in the test on M14 melanoma, 93.4%; in the test with HCT-15 colon, 104%; in the test with HT29 colon, 107%. Moreover, the growth with SNB-75 CNS is 77.1%; in the test with SNB-19 CNS, 99.1%; with U251 CNS, 96.5%; in the test with PC-3 prostate it was 99.7%; in the test with SK-MEL-5 melanoma, 105%; with UACC-62 melanoma, 95%. The growth is 81.2% in the test with LOX IMVI melanoma and 121% with SK-MEL-28 melanoma.

On to `Cc1ccc(S(=O)(=O)Nc2ccccc2)cc1N`, for which the growth in the test on DU-145 prostate was 108%; in the test with K-562 leukemia, 78.3%; with MALME-3M melanoma, 133%; in the test with MDA-MB-231 breast, 83.9%; with RXF 393 renal it was 94.5%; in the test with SF-268 CNS it was 94.8%. Also, the growth in the test on SF-295 CNS was 119%; in the test on SF-539 CNS, 106%; in the test with UACC-257 melanoma it was 92.3%; with M14 melanoma, 96.2%; with HCT-15 colon, 99.1%; in the test with HT29 colon it was 107%. The growth in the test on SNB-75 CNS is 95%; in the test with SNB-19 CNS, 108%; in the test on U251 CNS, 101%; with PC-3 prostate, 89.5%; with SK-MEL-5 melanoma it was 88.5%; in the test on UACC-62 melanoma, 90.8%. Besides, the values for the growth in the test on LOX IMVI melanoma and in the test on SK-MEL-28 melanoma were 91.3% and 100%, respectively.

Consider `COc1cc2c(c(OC)c1OC)-c1ccc(NNC(N)=S)c(=O)cc1[C@@H](NC(C)=O)CC2`, for which the growth is -14.5% (active) in the test with DU-145 prostate; 10.1% with K-562 leukemia; 88.4% in the test on MALME-3M melanoma; 20% in the test with MDA-MB-231 breast; -8.91% (active) in the test with RXF 393 renal; 21.3% with SF-268 CNS. Moreover, the growth was 10.6% in the test with SF-295 CNS; -18.4% (active) in the test with SF-539 CNS; 57.2% in the test on UACC-257 melanoma; -2.7% (active) in the test on M14 melanoma; 38.8% with HCT-15 colon; -17.8% (active) in the test with HT29 colon. In addition, the growth in the test on SNB-75 CNS is 59.5%; in the test with SNB-19 CNS, 42.3%; in the test on U251 CNS, 13.6%; in the test with PC-3 prostate it was 13.8%; with SK-MEL-5 melanoma, -41.2% (active); in the test with UACC-62 melanoma, 32.2%. The figures for the growth in the test on LOX IMVI melanoma and with SK-MEL-28 melanoma were 26.2% and 62.8%, respectively.
